Results: the supplement of paper PMC12350171
Structures can show the parent of a compound that is named as a salt. Values without a mark were called inactive.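 The calls were made as follows: active = AUC significantly below DMSO controls by Student t-fit with adjusted P under 0.01; inactive = not significantly reduced.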

Test system: Haemophilus parainfluenzae
Assay: growth AUC normalised to DMSO control (fraction of control); higher = less growth inhibition, active = hit call of the paper
Settings: 20 µM
Summary of the method: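 Three biological replicates were carried out, with OD578 read hourly for 24 h. Before inoculation at a starting OD578 of 0.01, pathogens were passaged anaerobically twice; plates were pre-reduced mGAM containing 20 μM compound and 1% DMSO, sealed with breathable membranes, and the Haemophilus parainfluenzae medium carried added hemin and NAD. Area under each growth curve was calculated by the trapezoidal rule up to the exponential-to-stationary transition and normalised to DMSO controls on the same plate.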

SMILES	growth AUC normalised to DMSO control
CCc1cc(Cl)c(OC)c(C(=O)NC[C@@H]2CCCN2CC)c1O [(S,-) Eticlopride hydrochloride]	0.958
CN(C)CCCC1(c2ccc(F)cc2)OCc2cc(C#N)ccc21 (stereo unspecified) [Citalopram hydrobromide]	1.01
CC(=O)[C@H]1CC[C@H]2[C@@H]3C=CC4=CC(=O)CC[C@@]4(C)[C@@H]3CC[C@]12C [Dydrogesterone]	1.02
CN1CCc2cccc3c2[C@H]1Cc1ccc(O)c(O)c1-3 [R(-) Apomorphine hydrochloride hemihydrate]	1.05
NC(=O)OCC(O)COc1ccc(Cl)cc1 (stereo unspecified) [Chlorphensin carbamate]	1.01
CCN(CC)CCNC(=O)c1cc(Br)c(N)cc1OC [Bromopride]	1.03
CN(C)CC/C=C1/c2ccccc2Sc2ccc(Cl)cc21 [Chlorprothixene hydrochloride]	0.887
CCCOc1cc(N)ccc1C(=O)OCCN(CC)CC [Propoxycaine hydrochloride]	1.04
CCC[C@@H]1C[C@@H](C(=O)N[C@@H]([C@H]2O[C@H](SC)[C@H](O)[C@@H](O)[C@H]2O)[C@@H](C)O)N(C)C1 [Lincomycin hydrochloride]	0.828 (active)
O=c1[nH]c(=O)n([C@H]2C[C@H](O)[C@@H](CO)O2)cc1F [Floxuridine]	0.0967 (active)
CCOC(=O)O[C@]1(C(=O)COC(=O)CC)CC[C@H]2[C@@H]3CCC4=CC(=O)C=C[C@]4(C)[C@H]3[C@@H](O)C[C@@]21C [Prednicarbate]	1.16
